Source: PubChem (Pan Lab, Icahn School of Medicine at Mount Sinai)
This is one part of a sample in which hits are shown more often than they occur.
ROC1-CUL1 inh: inhibitors of human ROC1-CUL1 ubiquitin ligase activity. P62877+Q13616. in vitro K48 di-Ub FRET, acceptor:donor ratio, 45 min. inhibition, % at 10 µM. 140,000 tested, 0.6% active. AID 1347404; in the data active means inhibition above about 25%
The depositor's hits bear a star.

SMILES | ROC1-CUL1 inh
CCOC(=O)c1c(NC(=O)/C=C/c2cnn(C)c2)sc(C(C)=O)c1C | -1
O=C(O)c1cc(NC2(c3ccccc3)C(=O)c3ccccc3C2=O)ccc1Cl | -2
CCOc1cc(/C=C2\C(=O)NN(c3ccccc3)C2=O)cc(Br)c1OCc1cccc(C)c1 | 2
O=C(O)CSc1cc(NS(=O)(=O)c2ccc(Br)cc2)c2ccccc2c1O | 102*
O=C(/C=C/c1ccccc1)C1C(=O)C(=O)N(c2ccccn2)C1c1ccccc1 (stereo not given) | 8
O=C1S/C(=C\c2cc(Cl)c(O)c(Cl)c2)C(=O)N1c1cccc(Cl)c1 | 5
O=C(/C=C/c1ccco1)NCC12CC3CC(C1)CC(CNC(=O)/C=C/c1ccco1)(C3)C2 | 103*
CCOC(=O)c1c(-c2ccccc2)csc1NC(=O)CSc1cc(C)c2ccccc2n1 | -1
C=C(C)CN(CC)C(=O)C1CCN(c2nc(C)c3ccc(S(C)(=O)=O)cc3n2)CC1 | 2
COc1ccccc1/C=C1/SC(=S)N(CCCCCC(=O)O)C1=O | 15
COC12C=C(C)C(C(C)=C1)c1c(F)c(F)c(F)c(F)c12 | 16
O=C1NN=C2N=C(C(F)(F)F)C=C(C(F)(F)F)C12 (stereo not given) | 97*
COc1ccc(C(=O)Nc2c(Cl)cc(Cl)cc2C(=O)NCc2cccnc2)cc1 | -4
CCCN(CCC)C(=O)Cn1c(=O)n(-c2ccc(CC)cc2)c(=O)c2ccc(C(=O)NCCc3ccccc3)cc21 | 3
CC(C(=O)O)N1C(=O)/C(=C\c2ccco2)SC1=S (stereo not given) | 53*
O=C(COc1ccccc1C(=O)Nc1ccccn1)NCCOc1ccccc1 | 7
CCCCCCN1C(=O)/C(=C/c2cc(OC)c(OC)c(OC)c2)N(C)C1=S | 3
CC(=O)Oc1cccc(/C=C2/C(=O)NN(c3cccc(Cl)c3)C2=O)c1 | 26*
CC(=O)Oc1cccc(/C=C2/C(=O)NN(c3ccc(C)c(C)c3)C2=O)c1 | 2
O=C(Cc1ccc(Cl)cc1)Nc1cc(C(=O)O)cc(C(=O)O)c1 | 1
COC(=O)c1cc(-c2ccc(/C=C3/SC(=O)NC3=O)o2)ccc1Cl | -4
O=C1NC(=S)N(c2cccc(Br)c2)C(=O)/C1=C/c1cc(Br)c(O)c(Br)c1 | 4
COc1cc(/C=C2\SC(=O)N(c3ccc(Cl)cc3)C2=O)c(Br)cc1OCC(=O)O | 41*
CCOc1cc(/C=C2\SC(=S)N(c3ccc(OC)cc3)C2=O)ccc1OCC(=O)O | 57*
O=C(/C=C/c1ccco1)CC1(O)C(=O)N(Cc2ccccc2Cl)c2ccccc21 (stereo not given) | 5
SMILES | ROC1-CUL1 inh
COc1cc(/C=C2\C(=O)NN(c3ccc(Cl)c(Cl)c3)C2=O)cc(Br)c1O | 7
c1coc(CCNc2nc3nonc3nc2NC2CC2)c1 | 7
N#Cc1ccccc1COc1ccc(/C=C2/SC(=Nc3cccc(C(=O)O)c3)NC2=O)cc1 | 89*
CCN=C1CC=C(Br)C=C(C(=O)/C=C/c2cccc(Cl)c2Cl)C1=O | 22
Cc1ccc(/C=C2\CCc3ccccc3C2=O)o1 | -4
CN1CCN(c2cc3ccccc3c(=O)c3ccccc23)CC1 | -3
CN(C)S(=O)(=O)Cc1ccc(Br)cc1 | -2
Oc1c(Br)cc(Br)nc1Br | 2
Cc1oc2ccc(O)c(CN3CCCCCC3)c2c1C(=O)Nc1cccc(Cl)c1C | 2
Nc1nnnn1CC(=O)N1CCOCC1 | -5
CC(=O)NC1CCCc2nc(N3CCC(CO)CC3)ncc21 (stereo not given) | 4
Cc1cc(C)n(C(=O)c2cc3c(cc2Br)OCCCO3)n1 | 2
O=C1NC(=O)N(c2ccc(Cl)cc2)C(=O)/C1=C/c1ccc(-c2ccccc2C(=O)O)o1 | -7
O=C1NC(=S)N(c2ccc(F)cc2)C(=O)/C1=C\c1ccc(N2CCOCC2)o1 | -4
Oc1c(C=C2C=Nc3ccc(Br)cc32)sc(=Nc2ccccc2)n1C1CC1 | -1
O=C(Nc1ccc(-c2cccc(F)c2)cc1)C1CCCN(C(=O)c2ccoc2)C1 (stereo not given) | 92*
O=c1c2cc(Cl)ccc2oc2ccc(Cl)cc12 | 3
CCOC(=O)c1c2c(n(Cc3ccccc3)c1C)C(=O)c1ccc(Br)cc1-2 | 2
CCc1nnc(NC(=O)CN2C(=O)/C(=C\c3ccccc3)SC2=S)s1 | -1
O=C1S/C(=C\c2cc(Br)cc(Br)c2O)C(=O)N1c1ccc(Cl)cc1 | 31*
Nn1c(SCc2ccc(F)cc2)nc2sc3c(c2c1=O)CCCC3 | 6
CO/C=C(/C)C(=O)NC(S)Nc1cc(Cl)ccc1C(=O)O (stereo not given) | -1
CCCCCc1ccc(OC(=O)c2ccc(OC(=O)c3ccc4cc(CCCC)ccc4c3)cc2Cl)cc1 | -11
Fc1ccc(CCN2CCN(C3Cc4ccc(F)cc4Sc4cc(F)c(Cl)cc43)CC2)cc1 (stereo not given) | -5
CCOc1ccc(-n2c(Cc3ccccc3)nnc2SCc2ccccc2)cc1 | -6
SMILES | ROC1-CUL1 inh
O=C(N/N=C/c1cc([N+](=O)[O-])ccc1O)c1ccccn1 | -13
O=C1C(=O)c2c(C(=O)c3ccccc3)coc2C=C1Br | 104*
O=C(CN1C(=O)S/C(=C/c2ccc(-c3ccc(Cl)c(C(=O)O)c3)o2)C1=O)Nc1ccccc1 | 104*
O=C(Cn1nnnc1CN1CCCC1)NCc1ccc(OC(F)(F)F)cc1 | 2
O=C1S/C(=C\c2ccc(Sc3ccccc3)o2)C(=O)N1c1ccc(Cl)cc1 | -4
COc1ccc(CCNC(=O)c2ccc3c(c2)N(Cc2ccc(F)cc2)C(=O)c2ccccc2S3(=O)=O)cc1OC | 1
Cc1c(C#N)c(=O)ncn1C(C)C | 9
COc1ccc(CC(=O)NCC2CCCN(C(=O)Cc3csc(C)n3)C2)cc1 (stereo not given) | -7
C1=C(CCNCc2ccccn2)CCCC1 | 6
COc1ccc(CC(=O)Nc2cc(C)ccc2C)cc1 | 9
O=C(O)CCCCCN1C(=O)c2ccc3c4c(ccc(c24)C1=O)C(=O)N(CCCCCC(=O)O)C3=O | 7
CC(C)c1ccc(OC(=O)c2ccc(Cl)c(Cl)c2)cc1 | -1
CCCCOc1ccc(C(C)NC(=O)c2cccc(Nc3nc4ccccc4n4nnnc34)c2)cc1 (stereo not given) | 4
CCCN(CCC)c1ccc(/C=C2/N=C(c3ccccc3)OC2=O)cc1 | 42*
CN1C(=O)/C(=C\c2cccc(F)c2)N=C1SCC(=O)Nc1ccc(Cl)cc1 | -3
Cc1cc(C=C2C(=O)c3ccccc3C2=O)ccc1N1CCCC1 | 11
Cc1cc(C)n(CCCNC(=O)Cn2nnnc2CN2CCCCCC2)n1 | 2
Cc1nc(N2C(=O)C(=O)C(C(=O)c3ccccc3)C2c2ccc(Br)cc2)sc1C (stereo not given) | 0
CCCCNC(=O)N1CCN(S(=O)(=O)c2ccc(F)cc2)CC1 | -13
CCOC(=O)C1=C(C)N=c2s/c(=C\c3ccc(O)c(Br)c3)c(=O)n2C1c1ccc(OC)cc1 (stereo not given) | 35*
NC(=O)c1ccc(NC(=O)CN(Cc2ccc(Cl)c(Cl)c2)S(=O)(=O)c2ccccc2)cc1 | 1
C=CCN1C(=O)/C(=C/c2c(OCc3ccccc3C#N)ccc3ccccc23)C(=O)NC1=S | 14
COc1ccc(-c2csc3ncn(CC(=O)NC4CCCCC4)c(=O)c23)cc1OC | 5
COc1cc(-c2c(F)c(F)c(F)c(F)c2F)nc(N)n1 | 35*
Cc1ccc(Sc2c(C)nn(C(=O)COc3ccccc3)c2C)cc1 | 3
CN1C(=O)C(C(=O)/C=C/c2ccccc2)C(=O)N(C)C1=O | 0
